Experimental data taken from PubChem BioAssay (NCATS).
Records with an inconclusive call do not appear. Calls of active or inactive are those of the source. Calls come from the whole dose curve; as a rule, active = well fitted cell-killing curve with a large enough effect; inconclusive = small, poorly fitted or top-dose-only effect; inactive = flat fitted curve, though single readings scatter.

What was measured:
[1] = Cell Viability - LYMP2-013 (AID 970); note: series mostly up to about 92 µM; nearly all actives have a fitted effect of over 55% in size
How it was run: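 qHTS; 2500 lymphoblastoid cells/well; 5 hr 37 C settle; cpd 24 hr 37 C; CellTiter-Glo, 30 min RT; luminescence. AC50 = Hill fit.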

[2] = Cell Viability - LYMP2-015 (AID 971); note: nearly all actives have a fitted effect of over 55% in size
How it was run: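 Luminescent ATP read-out (CellTiter-Glo) served as the viability measure after lymphoblastoid cells were exposed to compounds for 24 hours at 37 C. Concentration-response data were fitted with the Hill equation to give AC50.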

[3] = Cell Viability - LYMP2-017 (AID 972); note: series mostly up to about 92 µM; nearly all actives have a fitted effect of over 55% in size
How it was run: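 2500 cells/well, 5 h 37 C; cpd 24 h 37 C in complete medium; CellTiter-Glo, 30 min RT; luminescence (ATP). AC50 via Hill fit, qHTS.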

[4] = Cell Viability - LYMP2-019 (AID 973); note: nearly all actives have a fitted effect of over 55% in size
How it was run: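 Luminescent ATP read-out (CellTiter-Glo, 30 min room temperature) served as the viability measure after 24 hr treatment of lymphoblastoid cells at 37 C. Concentration-response data were fitted to the Hill equation for AC50.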

[5] = Cell Viability - LYMP2-021 (AID 974)
How it was run: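 Plate 2500 lymphoblastoid cells per well and incubate 5 hr at 37 C. Add compounds over a concentration range and incubate 24 hr at 37 C. Add CellTiter-Glo, wait 30 min at room temperature, read luminescence.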

[6] = Cell Viability - LYMP2-023 (AID 975)
How it was run: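 2500 cells/well, 5 hr 37 C; cpd 24 hr 37 C; CellTiter-Glo, 30 min RT; luminescence. qHTS conc-response, Hill fit -> AC50. Pos ctrl tetraoctylammonium bromide.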

[7] = Cell Viability - LYMP2-025 (AID 976); note: series mostly up to about 92 µM
How it was run: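 Seed 2500 LYMP2-025 cells/well; 5 hr at 37 C; add compound; 24 hr at 37 C; add CellTiter-Glo; 30 min RT; read luminescence. AC50 from Hill-modelled concentration-response.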

[8] = Cell Viability - LYMP2-002 (AID 977);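 note: series mostly up to about 92 µM; compound exposure lasted 24 h at 37 °C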
How it was run: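 Human lymphoblastoid LYMP2-002 cells, 2500 per well, exposed to compounds for 24 h at 37 C in complete medium; viability read as intracellular ATP by CellTiter-Glo luminescence, AC50 from Hill fits.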

[9] = Cell Viability - LYMP2-006 (AID 978); note: series mostly up to about 92 µM; nearly all actives have a fitted effect of over 60% in size
How it was run: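 Cells are seeded at 2500 per well and rested 5 hr at 37 C. Compounds are added across a concentration series for 24 hr at 37 C, after which ATP is quantified by luciferase luminescence.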

[10] = Cell Viability - LYMP2-007 (AID 979);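 note: cells exposed to compound for 24 h before reading; nearly all actives have a fitted effect of over 60% in size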
How it was run: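 Luminescent ATP signal (CellTiter-Glo) serves as the viability read-out after 24 hr compound treatment of lymphoblastoid cells in complete medium at 37 C. Concentration-response data were fitted to the Hill equation to give AC50 values.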

[11] = Cell Viability - LYMP2-008 (AID 980); note: nearly all actives have a fitted effect of over 60% in size
How it was run: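 qHTS, human lymphoblastoid line, 2500 cells/well; 5 hr preincubation, 24 hr compound, 37 C. CellTiter-Glo ATP luminescence. AC50 via Hill equation. Tetraoctylammonium bromide positive control.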

[12] = Cell Viability - LYMP2-010 (AID 981); note: nearly all actives have a fitted effect of over 55% in size
How it was run: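 Luminescent ATP signal (CellTiter-Glo) served as the viability read-out. Cells of the human lymphoblastoid line were treated with compound over a concentration range for 24 hours at 37 C, and AC50 values came from Hill-equation modeling.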

[13] = Cell Viability - LYMP2-012 (AID 982)
[14] = Cell Viability - LYMP2-014 (AID 983); note: series mostly up to about 92 µM; nearly all actives have a fitted effect of over 50% in size
How it was run: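 Luminescent ATP signal (CellTiter-Glo, 30 min at room temperature) serves as the viability read-out after 24 hr compound exposure at 37 C. Cells were seeded at 2500 per well and settled 5 hr beforehand.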

[15] = Cell Viability - LYMP2-016 (AID 984); note: nearly all actives have a fitted effect of over 55% in size
How it was run: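 Cells were seeded at 2500 per well and rested 5 hr before a 24 hr compound exposure at 37 C. Viability was then gauged as cellular ATP by luciferase luminescence, with AC50 values fitted to the Hill equation.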

[16] = Cell Viability - LYMP2-018 (AID 985); note: nearly all actives have a fitted effect of over 50% in size
How it was run: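 Luminescent ATP signal (CellTiter-Glo, read after 30 min at room temperature) reports viable cells after 24 hr compound treatment at 37 C. Concentration-response data were fitted to the standard Hill equation for AC50.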

[17] = Cell Viability - LYMP2-020 (AID 986)
How it was run: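 Luminescent ATP signal (CellTiter-Glo, 30 min at room temperature) is the read-out after 24 h compound treatment of lymphoblastoid cells at 37 C. AC50 values come from Hill-equation fits across concentrations.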

[18] = Cell Viability - LYMP2-022 (AID 987); note: nearly all actives have a fitted effect of over 55% in size
How it was run: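 qHTS: human lymphoblastoid cells 2500/well; 5 hr 37 C; cpd added; 24 hr 37 C; CellTiter-Glo, 30 min RT; luminescence. AC50 via Hill fit; tetraoctylammonium bromide positive ctrl.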

[19] = Cell Viability - LYMP2-024 (AID 988); note: nearly all actives have a fitted effect of over 60% in size
How it was run: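 Steps: seed 2500 cells/well, 5 hr 37 C; add compound, 24 hr 37 C; add CellTiter-Glo, 30 min room temperature; read luminescence. AC50 derived by Hill modelling of concentration-dependent ATP loss.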

[20] = Cell Viability - LYMP2-026 (AID 989); note: nearly all actives have a fitted effect of over 50% in size
How it was run: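 Luminescent ATP signal (CellTiter-Glo, 30 min room temperature) measures viable lymphoblastoid cells after 24 hr compound treatment at 37 C. Decreased ATP reflects acute toxicity; AC50 values come from Hill-equation modeling.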

Measured: outcome

COc1ccc(CCC(=O)c2c(O)cc(O[C@@H]3O[C@H](CO)[C@@H](O)[C@H](O)[C@H]3O[C@@H]3O[C@@H](C)[C@H](O)[C@@H](O)[C@H]3O)cc2O)cc1O
inactive: all assays above

C=C1C[C@]23C[C@@]1(O)CC[C@H]2[C@@]12C=C[C@H](O)[C@@](C)(C(=O)O1)[C@H]2[C@@H]3C(=O)O
not listed: [7]
inactive: all other assays above
